Source: PubChem BioAssay AID1159580 (chemical genetic matrix, 2015)
Screen size: about 5,500 compounds; about 2,000 (36%) were called active. Not shown: some 18% with an inconclusive outcome. The list shows a part of the results. Values without a mark were called inactive. Rule as the data show it: active = normalized growth mostly below about 0.91 (no sharp cut-off); inconclusive = no clear call, values can overlap the other calls; inactive = mostly above about 0.92.

Assay: chemical genetic growth profiling, strain panel (AID 1159580);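 also: tested at 20 µM; growth read once vehicle control cultures reached saturation at 30 °C; 1 = growth at the plate median or of vehicle wells; lower values mean less growth of the strain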
Settings: growth OD

For CC1=CCc2c(cc3oc(C)cc(=O)c3c2O)OC1, which normalized growth (S. cerevisiae deletion strains, locus YJR075W, strain HOC1, hits give low values) is on record?
The normalized growth was 0.926.

And the normalized growth (S. cerevisiae deletion strains, locus YKL009W, strain mrt4, hits give low values)?
The normalized growth was 0.912.

And the normalized growth (S. cerevisiae deletion strains, locus YKL068W, hits give low values)?
The normalized growth was 0.974.

What about the normalized growth (S. cerevisiae deletion strains, locus YKL085W, strain MDH1 (second series), hits give low values) of the same compound?
Its normalized growth is 0.903 (active).

And the normalized growth (S. cerevisiae deletion strains, locus YKL085W, strain MDH1, hits give low values)?
The normalized growth was 0.903 (active).

What about the normalized growth (S. cerevisiae deletion strains, locus YKL160W, strain elf1, hits give low values) of the same compound?
The normalized growth was 0.978.

What about the normalized growth (S. cerevisiae deletion strains, locus YKL190W, strain CNB1, hits give low values) of the same compound?
Its normalized growth is 0.902 (active).

And the normalized growth (S. cerevisiae deletion strains, locus YKR001C, strain vps1, hits give low values)?
Its normalized growth is 0.759 (active).

And the normalized growth (S. cerevisiae deletion strains, locus YKR026C, strain gcn3, hits give low values)?
Its normalized growth is 0.951.

And the normalized growth (S. cerevisiae deletion strains, locus YKR091W, strain srl3, hits give low values)?
The normalized growth was 0.977.

And the normalized growth (S. cerevisiae deletion strains, locus YLL001W, strain dnm1, hits give low values)?
Its normalized growth is 0.968.

And the normalized growth (S. cerevisiae deletion strains, locus YLL026W, hits give low values)?
The normalized growth was 0.97.

What about the normalized growth (S. cerevisiae deletion strains, locus YLL041C, strain sdh2, hits give low values) of the same compound?
Its normalized growth is 0.972.

What about the normalized growth (S. cerevisiae deletion strains, locus YLR027C, strain aat2, hits give low values) of the same compound?
The normalized growth was 0.984.

And the normalized growth (S. cerevisiae deletion strains, locus YLR039C, strain RIC1, hits give low values)?
The normalized growth was 0.766.

What about the normalized growth (S. cerevisiae deletion strains, locus YLR058C, strain SHM2, hits give low values) of the same compound?
The normalized growth was 0.923.

What about the normalized growth (S. cerevisiae deletion strains, locus YLR102C, strain apc9, hits give low values) of the same compound?
Its normalized growth is 0.97.

What about the normalized growth (S. cerevisiae deletion strains, locus YLR113W, strain HOG1, hits give low values) of the same compound?
The normalized growth was 0.931.

What about the normalized growth (S. cerevisiae deletion strains, locus YLR221C, strain rsa3, hits give low values) of the same compound?
The normalized growth was 0.944.

And the normalized growth (S. cerevisiae deletion strains, locus YLR258W, strain gsy2, hits give low values)?
Its normalized growth is 0.95.

And the normalized growth (S. cerevisiae deletion strains, locus YLR262C, strain YPT6 (second series), hits give low values)?
The normalized growth was 0.883.

And the normalized growth (S. cerevisiae deletion strains, locus YLR262C, strain YPT6, hits give low values)?
The normalized growth was 0.772.

What about the normalized growth (S. cerevisiae deletion strains, locus YLR268W, strain sec22, hits give low values) of the same compound?
Its normalized growth is 0.869 (active).

What about the normalized growth (S. cerevisiae deletion strains, locus YLR320W, strain mms22, hits give low values) of the same compound?
Its normalized growth is 0.932.

What about the normalized growth (S. cerevisiae deletion strains, locus YLR330W, strain CHS5, hits give low values) of the same compound?
Its normalized growth is 0.944.

And the normalized growth (S. cerevisiae deletion strains, locus YLR342W, strain FKS1 (second series), hits give low values)?
Its normalized growth is 0.792 (active).

And the normalized growth (S. cerevisiae deletion strains, locus YLR342W, strain FKS1, hits give low values)?
The normalized growth was 1.

What about the normalized growth (S. cerevisiae deletion strains, locus YLR357W, strain rsc2, hits give low values) of the same compound?
Its normalized growth is 1.01.

And the normalized growth (S. cerevisiae deletion strains, locus YLR370C, strain arc18, hits give low values)?
The normalized growth was 0.998.

And the normalized growth (S. cerevisiae deletion strains, locus YLR371W, strain rom2, hits give low values)?
The normalized growth was 0.916.

And the normalized growth (S. cerevisiae deletion strains, locus YLR384C, strain iki3, hits give low values)?
The normalized growth was 0.988.

What about the normalized growth (S. cerevisiae deletion strains, locus YLR418C, strain cdc73, hits give low values) of the same compound?
Its normalized growth is 0.639 (active).

What about the normalized growth (S. cerevisiae deletion strains, locus YML016C, strain PPZ1, hits give low values) of the same compound?
Its normalized growth is 0.953.

And the normalized growth (S. cerevisiae deletion strains, locus YML032C, strain rad52, hits give low values)?
Its normalized growth is 0.917.

And the normalized growth (S. cerevisiae deletion strains, locus YML120C, strain ndi1, hits give low values)?
Its normalized growth is 0.957.

What about the normalized growth (S. cerevisiae deletion strains, locus YML124C, strain tub3, hits give low values) of the same compound?
Its normalized growth is 0.966.

What about the normalized growth (S. cerevisiae deletion strains, locus YMR058W, strain fet3, hits give low values) of the same compound?
Its normalized growth is 0.936.

And the normalized growth (S. cerevisiae deletion strains, locus YMR078C, strain ctf18, hits give low values)?
The normalized growth was 0.956.

What about the normalized growth (S. cerevisiae deletion strains, locus YMR125W, strain sto1, hits give low values) of the same compound?
Its normalized growth is 0.975.

What about the normalized growth (S. cerevisiae deletion strains, locus YMR129W, hits give low values) of the same compound?
The normalized growth was 0.967.

And the normalized growth (S. cerevisiae deletion strains, locus YMR205C, strain PFK2, hits give low values)?
The normalized growth was 0.971.

And the normalized growth (S. cerevisiae deletion strains, locus YMR223W, strain ubp8, hits give low values)?
The normalized growth was 0.902 (active).

What about the normalized growth (S. cerevisiae deletion strains, locus YMR231W, strain pep5, hits give low values) of the same compound?
Its normalized growth is 0.998.

And the normalized growth (S. cerevisiae deletion strains, locus YMR263W, strain SAP30, hits give low values)?
Its normalized growth is 0.865 (active).

What about the normalized growth (S. cerevisiae deletion strains, locus YMR307W, strain GAS1, hits give low values) of the same compound?
Its normalized growth is 0.733.

And the normalized growth (S. cerevisiae deletion strains, locus YNL067W, strain RPL9B, hits give low values)?
The normalized growth was 0.844 (active).

And the normalized growth (S. cerevisiae deletion strains, locus YNL071W, strain lat1, hits give low values)?
Its normalized growth is 0.979.

What about the normalized growth (S. cerevisiae deletion strains, locus YNL128W, strain TEP1, hits give low values) of the same compound?
The normalized growth was 0.881.

And the normalized growth (S. cerevisiae deletion strains, locus YNL153C, strain GIM3, hits give low values)?
The normalized growth was 0.858 (active).

What about the normalized growth (S. cerevisiae deletion strains, locus YNL183C, strain NPR1, hits give low values) of the same compound?
Its normalized growth is 0.92.

What about the normalized growth (S. cerevisiae deletion strains, locus YNL209W, strain ssb2, hits give low values) of the same compound?
Its normalized growth is 1.01.

And the normalized growth (S. cerevisiae deletion strains, locus YNL233W, strain BNI4, hits give low values)?
Its normalized growth is 0.807 (active).

And the normalized growth (S. cerevisiae deletion strains, locus YNL248C, strain rpa49, hits give low values)?
The normalized growth was 0.971.

And the normalized growth (S. cerevisiae deletion strains, locus YNL250W, strain rad50, hits give low values)?
The normalized growth was 0.971.

What about the normalized growth (S. cerevisiae deletion strains, locus YNL271C, strain bni1, hits give low values) of the same compound?
The normalized growth was 0.959.

And the normalized growth (S. cerevisiae deletion strains, locus YNL298W, strain CLA4, hits give low values)?
Its normalized growth is 0.925.

And the normalized growth (S. cerevisiae deletion strains, locus YNL307C, strain MCK1, hits give low values)?
Its normalized growth is 0.651 (active).

And the normalized growth (S. cerevisiae deletion strains, locus YNL322C, strain KRE1 (second series), hits give low values)?
The normalized growth was 0.984.

What about the normalized growth (S. cerevisiae deletion strains, locus YNL322C, strain KRE1, hits give low values) of the same compound?
Its normalized growth is 0.94.

What about the normalized growth (S. cerevisiae deletion strains, locus YNR049C, strain mso1, hits give low values) of the same compound?
The normalized growth was 0.981.

What about the normalized growth (S. cerevisiae deletion strains, locus YNR052C, strain pop2, hits give low values) of the same compound?
Its normalized growth is 0.973.

And the normalized growth (S. cerevisiae deletion strains, locus YOL006C, strain TOP1, hits give low values)?
Its normalized growth is 0.554.

And the normalized growth (S. cerevisiae deletion strains, locus YOL012C, strain htz1)?
Its normalized growth is 1.55.

And the normalized growth (S. cerevisiae deletion strains, locus YOL147C, strain pex11, hits give low values)?
The normalized growth was 0.922 (active).

What about the normalized growth (S. cerevisiae deletion strains, locus YOR001W, strain rrp6, hits give low values) of the same compound?
Its normalized growth is 0.969.

And the normalized growth (S. cerevisiae deletion strains, locus YOR061W, strain CKA2, hits give low values)?
The normalized growth was 0.972.

What about the normalized growth (S. cerevisiae deletion strains, locus YOR069W, strain VPS5, hits give low values) of the same compound?
Its normalized growth is 0.973.

What about the normalized growth (S. cerevisiae deletion strains, locus YOR070C, strain gyp1, hits give low values) of the same compound?
The normalized growth was 0.965.

What about the normalized growth (S. cerevisiae deletion strains, locus YOR080W, strain dia2, hits give low values) of the same compound?
The normalized growth was 0.986.

And the normalized growth (S. cerevisiae deletion strains, locus YOR083W, strain WHI5, hits give low values)?
The normalized growth was 0.951.

And the normalized growth (S. cerevisiae deletion strains, locus YOR106W, strain vam3, hits give low values)?
The normalized growth was 0.945.

And the normalized growth (S. cerevisiae deletion strains, locus YOR136W, strain idh2, hits give low values)?
The normalized growth was 0.963.

And the normalized growth (S. cerevisiae deletion strains, locus YOR144C, strain elg1, hits give low values)?
The normalized growth was 0.979.

And the normalized growth (S. cerevisiae deletion strains, locus YOR184W, strain ser1, hits give low values)?
Its normalized growth is 0.782 (active).

And the normalized growth (S. cerevisiae deletion strains, locus YOR231W, strain MKK1, hits give low values)?
The normalized growth was 0.958.

And the normalized growth (S. cerevisiae deletion strains, locus YOR265W, strain rbl2, hits give low values)?
The normalized growth was 0.983.

What about the normalized growth (S. cerevisiae deletion strains, locus YOR270C, strain vph1, hits give low values) of the same compound?
Its normalized growth is 0.683 (active).

And the normalized growth (S. cerevisiae deletion strains, locus YOR290C, strain snf2, hits give low values)?
The normalized growth was 0.979.

What about the normalized growth (S. cerevisiae deletion strains, locus YOR316C, strain cot1, hits give low values) of the same compound?
Its normalized growth is 0.974.

What about the normalized growth (S. cerevisiae deletion strains, locus YPL051W, strain arl3, hits give low values) of the same compound?
Its normalized growth is 0.976.

And the normalized growth (S. cerevisiae deletion strains, locus YPL055C, strain LGE1, hits give low values)?
Its normalized growth is 0.716 (active).

And the normalized growth (S. cerevisiae deletion strains, locus YPL078C, strain atp4, hits give low values)?
The normalized growth was 0.926.

What about the normalized growth (S. cerevisiae deletion strains, locus YPL106C, strain sse1, hits give low values) of the same compound?
Its normalized growth is 0.952.

What about the normalized growth (S. cerevisiae deletion strains, locus YPL240C, strain hsp82, hits give low values) of the same compound?
Its normalized growth is 0.97.

What about the normalized growth (S. cerevisiae deletion strains, locus YPL241C, strain CIN2, hits give low values) of the same compound?
The normalized growth was 0.973.

What about the normalized growth (S. cerevisiae deletion strains, locus YPL256C, strain CLN2, hits give low values) of the same compound?
The normalized growth was 0.99.

What about the normalized growth (S. cerevisiae deletion strains, locus YPR119W, strain clb2, hits give low values) of the same compound?
Its normalized growth is 0.956.

And the normalized growth (S. cerevisiae deletion strains, locus YPR141C, strain kar3, hits give low values)?
Its normalized growth is 0.972.

And the normalized growth (S. cerevisiae deletion strains, locus YPR163C, strain tif3, hits give low values)?
Its normalized growth is 0.921.

And the normalized growth (S. cerevisiae deletion strains, locus YPR167C, strain met16, hits give low values)?
Its normalized growth is 0.963.

What about the normalized growth (S. cerevisiae deletion strains, strain wtn01, hits give low values) of the same compound?
Its normalized growth is 0.843 (active).

What about the normalized growth (S. cerevisiae strains, strain wild type, hits give low values) of the same compound?
The normalized growth was 0.878 (active).
